The values that follow come from PubChem BioAssay AID504558 (Broad Institute, 2011).

The campaign covered roughly 350,000 compounds. About 2,400 (0.69%) were called active. This is one part of a sample in which actives are shown more often than they occur. Values without a mark were called inactive. Cut-off read from the data, not from the text of the source: active = inhibition above about 41%; inconclusive = no clear call, values can overlap the other calls; inactive = below that.

A short description of this assay: blockers of LMP1-induced NF-kB reporter signal – cell-based, luminescence, single point, primary screen (AID 504558).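 Note: 0% = neutral control wells and 100% = reference inhibitor control.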 The following applies: LMP1-induced NF-kappaB luciferase reporter cells, at 12.5 µM, hits give high values. Background: Reporter assays use an easily measured gene product as a stand-in for the process of interest.
With `CSc1nnc2ccc(-c3ccc(C)cc3)nn12`, the inhibition was 2.32%.

For the compound `CCOc1ccc(N/C=C/C(=O)c2cc(OC)c(OC)c(OC)c2)cc1`, the inhibition was -9.23%.

For `c1ccc(C(=NNc2nc3ccccc3s2)c2ccccn2)cc1`, the inhibition was 79.1% (active).

`CC1CCCN(C(=O)CN2C(=O)c3ccccc3S2(=O)=O)C1` (stereo not drawn): the inhibition was -11.4%.

`CN1CCn2cnc(C(=O)NCC(=O)OC(C)(C)C)c2C1=O`: the inhibition was 6.74%.

With `C[C@H](CO)N1C[C@H](C)[C@@H](CN(C)C(=O)C2CCCCC2)OCc2cnnn2CCCC1=O`, the inhibition is 0.386%.

In the case of `CC1CCN(c2ccc3c(c2)S(=O)(=O)c2cc(C(=O)O)ccc2C3=O)CC1`, the inhibition is -11.1%.

With `O=C(O)CC(SCC(=O)Nc1ccc(Br)cc1)C(=O)O` (stereo not drawn), the inhibition is -3.51%.

As for `CCOc1ccc(NS(=O)(=O)c2ccc(C(=O)NCC3CCCO3)cc2)cc1` (stereo not drawn), the inhibition was -2.59%.

With `Cc1cc2ccccc2n1CCNC(=O)COc1ccc2ccccc2c1`, the inhibition was 52.5% (active).

On to `CC(C)c1cc(C(=O)N(C)C2CCCN(Cc3ccccc3F)C2)n(C)n1` (stereo not drawn), for which the inhibition is 3.75%.

On to `CS(=O)(=O)N1CCN(C(=O)c2cc3ccccc3oc2=O)CC1`, for which the inhibition is 9.53%.

As for `CCCc1ccc(S(=O)(=O)N2CCN(C(=O)c3cc(C)on3)CC2)cc1`, the inhibition was -4.88%.

Turning to `C[C@H]1CN([C@@H](C)CO)C(=O)CCCn2cc(nn2)CO[C@@H]1CN(C)C(=O)Nc1ccccc1`, the inhibition is -0.0595%.

In the case of `Cc1ccc2cccc([N+](=O)[O-])c2n1`, the inhibition was 7.19%.

Consider `COc1ccc(-c2cc3ncccc3cn2)cc1`, for which the inhibition is -15.8%.

Turning to `CC(=O)c1ccccc1NC(=O)COC(=O)C1COc2ccccc2O1` (stereo not drawn), the inhibition is -0.0295%.

Consider `COc1cccc2c1C(=O)c1c(O)c3c(c(O)c1C2=O)CC(O)(C(C)=NNC(=O)c1ccc(Cl)c(Cl)c1)CC3OC1CC(N)C(O)C(C)O1` (stereo not drawn), for which the inhibition is 70% (active).

With `COc1ccc(S(=O)(=O)N2CCN(C(=S)NCC3CCCO3)CC2)cc1OC` (stereo not drawn), the inhibition was 74.2% (active).

Turning to `COc1cnc(-c2ccccn2)nc1Oc1ccc(C(C)(C)C)cc1`, the inhibition was -4.07%.

For `CCOc1ccc(-c2cc(C(=O)N/N=C/c3ccc(O)cc3)c3ccccc3n2)cc1`, the inhibition is 58.2% (active).

Regarding `CCc1nnc(NC(=O)c2cc(S(=O)(=O)N3CCN(CC)CC3)ccc2Cl)s1`, the inhibition is 68.4% (active).

As for `C=CCn1c(C)cc(C2=NNC(=NCC)SC2)c1C`, the inhibition is 86.2% (active).

Turning to `CC(C)=CCc1c(O)c(CC=C(C)C)c2occ(-c3ccc(O)cc3)c(=O)c2c1O`, the inhibition was -4.63%.

As to `CCOc1ccc(NC(=S)N2CCC(NC(=O)c3ccccc3)CC2)cc1`, the inhibition was 0.728%.

In the case of `O=C(Nc1ccc2c(c1)[C@@H]1C[C@@H](CC(=O)N3CCCCC3)O[C@@H](CO)[C@@H]1O2)NC1CCCCC1`, the inhibition is 1.38%.

Consider `Cc1ccccc1-c1ccc2c(c1)O[C@@H](CN(C)Cc1ccc(C(=O)O)cc1)[C@@H](C)CN([C@H](C)CO)S2(=O)=O`, for which the inhibition is 1.79%.

With `Cc1noc(C)c1S(=O)(=O)N(C)C[C@H]1OCCCC[C@@H](C)Oc2ccc(NC(=O)CCCN(C)C)cc2C(=O)N([C@H](C)CO)C[C@@H]1C`, the inhibition is -4.38%.

Consider `COC(=O)c1sc(NC(=S)NC(=O)c2ccc(C)cc2)nc1C`, for which the inhibition was -2.09%.

For the compound `CC(C)[C@H](NC(=O)c1ccccc1F)C(=O)Nc1cccc(S(=O)(=O)N2CCOCC2)c1`, the inhibition is -8.03%.

Consider `CCc1nc2c(=O)[nH]cnc2o1`, for which the inhibition is 1.63%.

For the compound `COc1cccc(NC(=S)N(Cc2ccc(C)cc2)Cc2ccccn2)c1`, the inhibition was -9.16%.

Regarding `Cc1cc(-n2nc(C)cc2C)n2ncc(-c3ccccc3)c2n1`, the inhibition is -21%.

Take `COc1ccc(CCNC(=O)C2CCCN2C(=O)Nc2ccccc2)cc1OC` (stereo not drawn): the inhibition was -0.848%.

For the compound `Cc1ccc(CN(C)C[C@@H]2OCc3cnnn3CCCC(=O)N([C@@H](C)CO)C[C@H]2C)cc1`, the inhibition was 0.256%.

Regarding `COc1ccc(/C=C/c2noc(-c3ccccc3OC(C)=O)n2)cc1`, the inhibition was 9.61%.

In the case of `O=C(COc1ccc(S(=O)(=O)Nc2cccc(C(F)(F)F)c2)cc1)N1CCOCC1`, the inhibition was 5.55%.

For `Oc1c(Cl)cc(Cl)c(Cl)c1Cc1c(O)c(Cl)cc(Cl)c1Cl`, the inhibition was 52.3% (active).

On to `CN(CCO)c1ccc(/C=N/Nc2nncc3ccccc23)cc1`, for which the inhibition is 45.7% (active).

With `CC(C)C(C)NC(=O)COc1nc2ccccc2nc1N(C)C1CCCCC1` (stereo not drawn), the inhibition was -16%.

Regarding `COc1ccc(NC(=O)N2CCCC2C(=O)NCc2ccccc2Cl)cc1` (stereo not drawn), the inhibition was 86.6% (active).

Take `COc1ccc(CN2C(=O)C(CC(=O)NCc3cccc4ccccc34)CC(C(=O)N3CCOCC3)=C2C)cc1` (stereo not drawn): the inhibition is 1.6%.

As to `N=C1C(c2nc3ccccc3s2)=C(O)CN1NC(=O)c1ccc([N+](=O)[O-])cc1`, the inhibition was -6.15%.

`CC(=O)Nc1ccc(C=Cc2ccc([N+](=O)[O-])cc2)cc1`: the inhibition was -20.1%.

Regarding `CCCn1c(N)c(C(=O)CSc2nnc(Cc3cccs3)n2C2CC2)c(=O)[nH]c1=O`, the inhibition is 0.699%.

In the case of `Cc1cc(Nc2ccc(C)c(C)c2)n2ncnc2n1`, the inhibition is 8.05%.

For the compound `CC(OC(=O)c1ccc(Cl)cc1O)C(=O)NCCC1=CCCCC1` (stereo not drawn), the inhibition was -1.59%.

As for `COc1ccc(C2=NOC(COC(=O)c3ccc4ccccc4n3)C2)cc1` (stereo not drawn), the inhibition was 3.2%.

Consider `CCN(CC)C(=O)c1sc2nc(-c3ccccc3)ccc2c1N`, for which the inhibition is -15.3%.

Consider `CCc1ccccc1OCC(=O)Nc1nnc(C2CC2)s1`, for which the inhibition is -2.82%.

Regarding `COc1cc(C(=O)OCCCN2CCOCC2)cc(OC)c1OC`, the inhibition is 1.26%.

`O=C(C[n+]1ccccc1)N/N=C/c1ccc(O)cc1`: the inhibition is 45.7% (active).

As to `Cn1nccc1C(=O)NC1CCCc2c1cnn2-c1ccccc1F` (stereo not drawn), the inhibition was 28.4%.

`Cc1cccc(N(C(=O)Cn2nnc(-c3ccc(C)o3)n2)C(C(=O)NC2CCCC2)c2ccncc2)c1` (stereo not drawn): the inhibition is 9.95%.

In the case of `CCN(CC)C(=O)C1=C(C)N(Cc2ccc(F)cc2)C(=O)C(CC(=O)NC2CCCC2)C1` (stereo not drawn), the inhibition was 5.32%.

For the compound `O=C(O)CCC(=O)N(Cc1ccccc1)Cc1ccccc1`, the inhibition was -12%.

As to `Cc1ccccc1C1=N/C(=C/c2cccnc2)C(=O)O1`, the inhibition was 3.85%.

Turning to `O=C(c1ccc(N2CCCC2=O)cc1)N1CCN(c2ccc(C(F)(F)F)cc2[N+](=O)[O-])CC1`, the inhibition was 5.85%.

Turning to `C=CC(=O)OCCOCCOCCOCCOC(=O)C=C`, the inhibition is 83.3% (active).

For the compound `Cc1ccccc1OS(=O)(=O)c1cccc([N+](=O)[O-])c1`, the inhibition is 0.335%.

Consider `Cc1ccc(C(=O)NC(=S)Nc2ccc(N3CCOCC3)cc2)cc1`, for which the inhibition is 1.51%.

Turning to `Cc1ccc(-c2ccc(CN3C(C(C)C)C(=O)N(Cc4cn(CCC5OCCCO5)nn4)CCS3(=O)=O)cc2)cc1` (stereo not drawn), the inhibition is 3.16%.

For `CC(C)CC1C(=O)N(Cc2cn(CC3CCCCC3)nn2)CCS(=O)(=O)N1Cc1ccc(-c2ccc(Cl)cc2)cc1` (stereo not drawn), the inhibition is 5.31%.

As for `CC1(C)OC(=O)C2=C(CC(c3ccccc3)OC2CCc2ccccc2)O1` (stereo not drawn), the inhibition is 3.89%.

As for `Cc1ccc(CS(=O)(=O)c2ncc(Cl)c(C(=O)Nc3nnc(C)s3)n2)cc1`, the inhibition was 85.8% (active).

As to `CCc1nnc(NC(=O)c2ccco2)s1`, the inhibition is -0.797%.

As for `COc1ccc(CS(=O)/C(Cl)=C(/Cl)C(=O)Nc2ccc(OC)nc2)cc1` (stereo not drawn), the inhibition is 85% (active).

Regarding `COc1ccc(OC(C)C(=O)Nc2cccnc2)cc1` (stereo not drawn), the inhibition is -0.732%.

As to `C[C@@H]1CN([C@@H](C)CO)C(=O)c2cc(NS(C)(=O)=O)ccc2O[C@@H](C)CCCCO[C@H]1CN(C)C(=O)Nc1ccc2c(c1)OCO2`, the inhibition is -2.68%.

As to `O=C(Nc1ccc(N2CCN(C(=O)C3CC3)CC2)cc1)c1cccs1`, the inhibition is 4.6%.

Take `Cc1cccc(NC(=O)c2nc(S(=O)(=O)Cc3ccccc3)ncc2Cl)c1`: the inhibition is 19.5%.

In the case of `Cc1ccc(OCCCC(=O)Nc2ccc3c(c2)OCCO3)cc1`, the inhibition was 8.28%.

With `O=C(C1CC1)N1N=C(c2ccc(Br)cc2)CC1(O)C(F)(F)F` (stereo not drawn), the inhibition is 48.3% (active).

Turning to `NC(=S)NN=Cc1ccc(OC(=O)COc2cc(Cl)c(Cl)cc2Cl)cn1`, the inhibition is 12.2%.

For `C[C@@H]1CN([C@@H](C)CO)C(=O)c2c(c3ccccc3n2C)-c2ccccc2CO[C@H]1CN(C)C(=O)C1CC1`, the inhibition was -4.84%.

Consider `CC(=O)Nc1ccc2nc(NC(=O)CS(=O)(=O)c3ccc(F)cc3)sc2c1`, for which the inhibition was -1.73%.

As to `COc1ccc(C(CNC(=O)c2ccc(OCc3cscn3)cc2)N2CCCC2)cc1` (stereo not drawn), the inhibition is -12%.

Turning to `O=C(OCC(=O)N1CCCCCC1)c1cccc(Cl)c1Cl`, the inhibition is -36.1%.

For `C[C@H]1NS(=O)(=O)c2cc(Cl)ccc2O[C@@H]1c1ccccc1`, the inhibition was -0.001%.

With `COCc1nnc(NC(=O)c2ccc3c(c2)OCO3)s1`, the inhibition was 7.49%.

For `Nc1cccc(OCCCCCOc2cccc(N)c2)c1`, the inhibition was -19.1%.

As to `Cc1csc(SCC(=O)Nc2ccc(C)c(S(=O)(=O)N(C)C)c2)n1`, the inhibition is -5.08%.

Take `Cc1ccsc1C(=O)OCC(=O)Nc1cccc(F)c1`: the inhibition is -4.47%.

On to `COC(=O)C(C)NC(=O)COc1ccc2ccccc2c1` (stereo not drawn), for which the inhibition is -5.65%.

As for `CC(C)CCNC(=O)CC1C(=O)N(Cc2ccccc2)C(C)c2nc3ccccc3n21` (stereo not drawn), the inhibition was 48.7% (active).

For `Cc1ccccc1C(=O)NC(=S)Nc1ccc(N2CCN(C(=O)c3ccccc3)CC2)cc1`, the inhibition is 43.1% (active).

Regarding `C/C(=N\NC(=O)c1ccccc1F)c1ccccn1`, the inhibition is 48.6% (active).

`CC1=C(C(=O)N(C)C)CC(CC(=O)NCCc2ccccn2)C(=O)N1CCC1=CCCCC1` (stereo not drawn): the inhibition is 1.75%.

The term inhibition denotes the relative decrease from the control value, in per cent.
